The text below walks through data of PubChem BioAssay (NCATS).

In assay [1] the target is Cellular tumor antigen p53 (Homo sapiens) (UniProt P04637). The assay can be described thus: Primary qHTS for small molecule compounds that upregulate eGFP-tagged delta133p53alpha (in N-terminal) cells. (AID 2060322).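 Also: series mostly up to about 56 µM; 0% = DMSO vehicle and 100% = reference activator; nearly all actives have a fitted effect of over 75% in size.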 The note with it: NCI-H358 eGFP-delta133p53alpha fluorescence, 24 h; activation: stronger effect = higher value. In a few lines: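 NCI-H358 cells pre-induced 24 h with 10 ng/ml doxycycline to express N-terminal eGFP-delta133p53alpha, then dosed 24 h at 37C without doxycycline; fixed, Hoechst-stained, GFP intensity by laser scanning cytometry, normalized to DMSO (0%) and 57.5 uM 5-azacytidine (100%).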

The target is the same in assay [2]. Kind of assay: Primary qHTS for small molecule compounds that upregulate eGFP-tagged delta133p53alpha (in C-terminal) cells. (AID 2060324).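 Also: 0% = DMSO wells and 100% = 57.5 µM 5-azacytidine.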 In a few lines: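 C-terminal eGFP-tagged delta133p53alpha NCI-H358 line; dox-induced (100 ng/ml, 24 h) then plated without dox; compounds pinned in titration, 24 h 37 °C/5% CO2; PFA fix, Hoechst nuclei; GFP by LSC.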
(In qHTS, concentration-response curves come from the screen itself.)

Assay [3] has as its target Aldehyde dehydrogenase, mitochondrial (Homo sapiens) (UniProt P05091). The assay can be described thus: qHTS for Inhibitors of the Aldehyde Dehydrogenase Family (ALDH2) Validation screens (AID 2061302; active = well fitted inhibition curve with a large enough effect; title and protocol of this record describe different tests;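 also: plate controls were DMSO vehicle for no effect and maximal DPI positive control response for full effect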).
The target of assay [4] is Retinaldehyde dehydrogenase 3 (Homo sapiens) (UniProt P47895). The assay can be described thus: qHTS for Inhibitors of the Aldehyde Dehydrogenase Family (ALDH1A3) Validation screen (AID 2061312). Also: % is scaled to controls: 0 for no effect and ±100 for the full control effect; nearly all actives have a fitted effect of over 45% in size.
Assay [5] in a line: BET inhibitor-based combinations targeting novel dependencies in MECOM-rearranged (r) AML: SET-2 cell line (AID 2202231). Also: nearly all actives have a fitted effect of over 35% in size. Also: potency is read from the fitted curve at half-maximal effect.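 As to viability: plate controls were DMSO treated cells for no effect and wells without cells for full effect.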 Particulars: SET-2 AML cells viability, CellTiter-Glo luminescence, 48 h; viability: stronger effect = lower value, concentration not given here. In a few lines: (§1)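 Each compound was tested at eleven concentrations on cells seeded at 500/well. After two days' incubation, ATP-based luminescence reported viability; responses relative to DMSO and blank wells yielded AUC and cell-line-centred Z-AUC.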
For orientation: Cellular ATP, detected with luciferase, serves as a proxy for viable cell number.

Assay [6] can be described thus: BET inhibitor-based combinations targeting novel dependencies in MECOM-rearranged (r) AML: HNT-34 cell line (AID 2202234). Also: nearly all actives have a fitted effect of over 35% in size. Also: potency is read from the fitted curve at half-maximal effect. In a few lines:
(§2)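 First, 500 cells per well were seeded; next, drugs were pinned as 11-point doses; then plates sat 48 hr in the incubator; finally CellTiter-Glo was added and luminescence read, with AUC and Z-AUC computed.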

Assay [7] can be described thus: BET inhibitor-based combinations targeting novel dependencies in MECOM-rearranged (r) AML: MV-4-11 cell line (AID 2202233). Also: nearly all actives have a fitted effect of over 45% in size. Also: potency is read from the fitted curve at half-maximal effect. In outline: as §2
Assay [8] is described as follows: BET inhibitor-based combinations targeting novel dependencies in MECOM-rearranged (r) AML: UCSD-AML1 cell line (AID 2202235). Also: nearly all actives have a fitted effect of over 40% in size. Also: potency is read from the fitted curve at half-maximal effect. In a few lines:
as §2

The nature of assay [9]: BET inhibitor-based combinations targeting novel dependencies in MECOM-rearranged (r) AML: AML-191 cell line (AID 2202236; also: nearly all actives have a fitted effect of over 35% in size; also: potency is read from the fitted curve at half-maximal effect). In outline: as §1
A short description of assay [10]: BET inhibitor-based combinations targeting novel dependencies in MECOM-rearranged (r) AML: AML-194 cell line (AID 2202237; also: nearly all actives have a fitted effect of over 40% in size; also: potency is read from the fitted curve at half-maximal effect). In outline:
as §1

Assay [11] in a line: BET inhibitor-based combinations targeting novel dependencies in MECOM-rearranged (r) AML: OCI-AML3 cell line (AID 2202232). Also: nearly all actives have a fitted effect of over 35% in size. Also: potency is read from the fitted curve at half-maximal effect. Particulars: Potency: OCI-AML3 viability. In outline: as §1

Values joined by “and” are separate entries in the source; they are usually repeats but may differ in a detail not shown here. Equal entries are not always repeated. Results filed as inconclusive are left out. Unmarked numbers belong to inactive results. Active and inactive are the calls of the source. Unless noted, calls follow the shape of the dose curve; as a rule, active = well fitted curve in the direction sought with a large enough effect; inconclusive = small, poorly fitted or top-dose-only effect, or another doubt; inactive = no such curve, though single readings can be large; an effect the other way counts as inactive or inconclusive.

The viability is a read-out of living cells in per cent, often relative to untreated cells.

Sequence of Cellular tumor antigen p53 (Homo sapiens) (P04637 whole entry, looked up): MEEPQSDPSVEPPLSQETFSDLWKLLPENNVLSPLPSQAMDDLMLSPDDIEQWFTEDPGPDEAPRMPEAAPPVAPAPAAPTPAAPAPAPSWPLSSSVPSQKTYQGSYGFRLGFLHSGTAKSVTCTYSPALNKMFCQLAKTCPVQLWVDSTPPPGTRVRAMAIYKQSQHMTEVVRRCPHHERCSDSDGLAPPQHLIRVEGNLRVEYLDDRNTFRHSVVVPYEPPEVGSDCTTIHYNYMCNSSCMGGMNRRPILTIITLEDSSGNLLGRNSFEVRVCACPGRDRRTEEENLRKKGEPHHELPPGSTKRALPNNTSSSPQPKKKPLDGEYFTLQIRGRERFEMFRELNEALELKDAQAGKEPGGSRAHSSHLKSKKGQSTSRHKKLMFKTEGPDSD

For the molecule `CC/C(=C(\c1ccccc1)c1ccc(OCCN(C)C)cc1)c1ccccc1`, the activation in assay [1] is -17.6% and -12.3% and -27%. In addition, the Potency entry in assay [2], in [3] and in [4] was “inactive” in each case. In addition, the Potency is 12.1 µM (active) in assay [5] and 15.2 µM (active) in assay [6].

With `CN[C@H](CC(C)C)C(=O)N[C@H]1C(=O)N[C@@H](CC(N)=O)C(=O)N[C@H]2C(=O)N[C@H]3C(=O)N[C@H](C(=O)N[C@H](C(=O)O)c4cc(O)cc(O)c4-c4cc3ccc4O)[C@H](O)c3ccc(c(Cl)c3)Oc3cc2cc(c3O[C@@H]2O[C@H](CO)[C@@H](O)[C@H](O)[C@H]2O[C@H]2C[C@](C)(N)[C@H](O)[C@H](C)O2)Oc2ccc(cc2Cl)[C@H]1O`, the activation in assay [1] was -2.02%. Besides, the Potency entry in assay [2], in assay [3], in assay [4], in assay [7], in [6] and in [8] was “inactive” each time. Further, the Potency entry in assay [9] and in assay [10] was “inactive” in each case.

Consider `Nc1nc(N)c(N=O)c(OCC2CCCCC2)n1`, for which the activation in [1] is -20.9%. The Potency entry in assay [2], in assay [3] and in [4] was “inactive” in each case. In addition, the Potency in assay [6] is 5.25 µM (active); in assay [8], 3.32 µM (active).

As for `Cc1ccc(N(CC2=NCCN2)c2cccc(O)c2)cc1`, the activation in assay [1] was -15.3% and 15.9%. Moreover, the Potency entry in [2], in assay [3] and in [4] was “inactive” throughout. Further, in assay [5], the viability is 97.5%. The Potency was 26.3 µM (active) in assay [7] and 23.5 µM (active) in assay [8].

As to `CC[C@H](C)C(=O)O[C@H]1CCC=C2C=C[C@H](C)[C@H](CC[C@@H]3C[C@@H](O)CC(=O)O3)[C@H]21`, the activation in [1] was -12.3%. Also, the Potency entry in [2], in assay [3] and in [4] was “inactive” in each case. In assay [11], the Potency is 11.8 µM (active).

On to `CC1COc2c(N3CCN(C)CC3)c(F)cc3c(=O)c(C(=O)O)cn1c23` (stereo not drawn), for which the activation in assay [1] was 11.7% and -7% and 13.8%. Further, the Potency result in [2], in [3], in [4], in assay [7], in assay [6] and in [8] was “inactive” each time. Besides, the Potency result in assay [9] and in [10] was “inactive” each time. For the same molecule, the viability in assay [5] was 102%.

For `O=c1c(-c2ccc(O)cc2)coc2cc(O)cc(O)c12`, in [1], the activation is -2.22% and -24.3% and -49.4%. Also, the Potency entry in assay [2], in [3] and in assay [4] was “inactive” in each case. In addition, the Potency in assay [5] was 42.8 µM (active); in assay [7], 34 µM (active); in [6], 21.5 µM (active); in [9], 42.8 µM (active).

As to `NC12CC3CC(CC(C3)C1)C2`, the activation in [1] was 1.69% and 3.9%. Also, the Potency entry in assay [2], in assay [3], in assay [4], in assay [7], in assay [6] and in assay [8] was “inactive” in each case. Further, the Potency entry in [9] and in assay [10] was “inactive” throughout. Besides, the viability in assay [5] is 106%.

Turning to `Cc1cccc(-c2[nH]c(C(C)(C)C)nc2-c2ccc3nccnc3c2)n1`, the activation in [1] was -6.37% and 25.5%. The Potency result in assay [2], in assay [3], in assay [4], in [11] and in assay [8] was “inactive” throughout.

Turning to `Nc1c2c(nc3ccccc13)CCCC2`, the activation in assay [1] was -15.6% and 9.21% and -7.03%. Further, the Potency result in assay [2], in assay [3], in assay [4] and in assay [9] was “inactive” throughout. For the same molecule, the viability in assay [5] was 102%.

As for `NC(N)=NC(=O)c1nc(Cl)c(N)nc1N`, the activation in assay [1] was 11.3% and -28.8% and -10.6%. In addition, the Potency result in assay [2], in assay [3] and in assay [4] was “inactive” throughout. In addition, the Potency in [11] is 9.59 µM (active); in assay [7], 13.5 µM (active); in assay [8], 30.3 µM (active).

As to `O=C(CCc1ccc(O)cc1)c1c(O)cc(O)cc1O`, the activation in assay [1] was 27.3% and 7.98%. Also, the Potency result in assay [2], in [3], in [4] and in [10] was “inactive” each time. Also, the viability in [5] is 105%.

`CCOC(=O)c1ncn2c1CN(C)C(=O)c1cc(F)ccc1-2`: the activation in [1] was -0.975% and -12.6% and 1.77%. Besides, the Potency result in [2], in assay [3], in assay [4], in assay [7], in [6] and in assay [8] was “inactive” throughout. In assay [10], the Potency entry is “inactive”. Besides, the viability in assay [5] was 114%.

For `Cc1cnc(C(=O)NCCc2ccc(S(=O)(=O)NC(=O)NC3CCCCC3)cc2)cn1`, the activation in [1] was -31.3% and -14.1% and 0.362%. In addition, the Potency entry in assay [2], in [3], in assay [4], in assay [11], in [6] and in assay [9] was “inactive” in each case. For the same molecule, the Potency entry in assay [10] is “inactive”.

`CC#C[C@]1(O)CC[C@H]2[C@@H]3CCC4=CC(=O)CCC4=C3[C@@H](c3ccc(N(C)C)cc3)C[C@@]21C`: the activation in assay [1] is 7.02%. Moreover, the Potency entry in assay [2], in assay [3] and in assay [4] was “inactive” each time. Further, the results for the Potency in assay [7] and in [10] were 23.5 µM (active) and 18.6 µM (active), respectively.

For the molecule `CC(C[N+](C)(C)C)OC(N)=O` (stereo not drawn), the activation in assay [1] is -5.86% and -4.18% and -40.2%. Also, the Potency entry in [2], in assay [3], in assay [4], in assay [7], in assay [6] and in assay [10] was “inactive” throughout. In assay [5], the viability was 116%.

On to `OC(CCN1CCCCC1)(c1ccccc1)C1CC2C=CC1C2` (stereo not drawn), for which, in [1], the activation was -27.6% and 6.19% and -26.9%. Moreover, the Potency result in assay [2], in assay [3], in assay [4], in [6], in assay [8] and in assay [9] was “inactive” each time. Besides, in assay [10], the Potency result is “inactive”. Further, the viability in assay [5] is 97.6%. Also, in [7], the Potency is 23.5 µM (active).

For `Oc1ccc(/C=C/c2cc(O)cc(O)c2)cc1`, in assay [1], the activation was 1.67% and -36.3%. The Potency entry in assay [2], in [3] and in assay [4] was “inactive” in each case. Further, the Potency in assay [11] was 14.8 µM (active); in assay [7], 16.6 µM (active).

`COc1ccc([C@@H]2Sc3ccccc3N(CCN(C)C)C(=O)[C@@H]2OC(C)=O)cc1`: in [1], the activation was 17.5% and -3.98%. The Potency entry in assay [2], in assay [3], in assay [4], in assay [11], in assay [7] and in assay [6] was “inactive” in each case. The Potency result in assay [8], in assay [9] and in assay [10] was “inactive” throughout.
